In all, about 9,900 sequences were measured (“r (bound/input frequency ratio)”: median about 0.7, highest 2% from about 6.5 on). The sample holds the highest values, similar sequences and a random draw of the others, so the mix is not that of the screen.
B1: ENSMUSG00000058297.177|Spock2 (ssRNA)
RNA: GGGAGUUCUACAGUCCGACGAUCGCUUCGAUAUCCGCAUGCUAUGUCAUCAUAUAGCUGAGAUUUGGAGUAGCCUGCUAUGAGGGCUUGCAGUUGCACUCUCUGUUCCCUGGCGAGGGUCCCCCUUGUCCCAAGGAGCAGAGGACCAGCAAGCAGCCCGUGUCUGCUCACCUUCUCCCUGACCCUCUAGGAAAUGGUUCCCUCUUGCCCCGACCAAUAGAAGGGCGUGUCCCCGAGACCCUUGUGAGGAACCACGGGGAGCUGUGACUUCCUGUGCCCAGAAGGUCCUGGAGGAGAGGCCCCACUCUUGCGGUCGCACUAGUGUGGAAUUCUCGGGUGUCAAGG
B2: ENSMUSG00000058297.112|Spock2|39:44 (ssRNA)
RNA: GGGAGUUCUACAGUCCGACGAUCGCUUCGAUAUCCGCAUGCUAUACUAUCCGUCUCCUGACAUCCGAAGAGCUCGUCGCAGCACACACUAAUGGCCCUUGGGCUGCACGUGGUUAAGCAUAGCUGUCUCUGUGGCCCAACACAAAGAGGUAAACUUACUUAAAACACAGGGGUUUUGUUGCUGUUUGUUUUUUGUUAGUUUGUUUGUUGAUAAUUGGAUUGAGGAGUUAAUCCUCUGUCACAAUGUCAAAAGCAUGGACAUCCCUGAUAGAUUAUCUCUCAACCUAGUCCCGAGUAACCAGAGCUCUUGCGGUCGCACUAGUGUGGAAUUCUCGGGUGUCAAGG
B3: ENSMUSG00000022095.12|Fam160b2|69:73 (ssRNA)
RNA: GGGAGUUCUACAGUCCGACGAUCGCUUCGAUAUCCGCAUGCUAAACUUCUCUCCACCUCCAGAAGGGCAAGUCUGAGCCAGGAGCAUGACGGGUGGGGGAAGAUUCCUGCCACACAACUUCUGCCCACGGGCAGUCUCCUGCCUGGCCAUGCUGCCACUCUGUCCUCCAUGCCGGGGACUUCAGCUGCAGGACACCUCACCUGUUGACCCCACGAGCUGAGGUUUCAAGGAGGUGCUGGCUCCUAAGGCAGUGGUAUUCUUGGAGCCUUUUAGAGGAGCUAGAGGAUGGCCAGUGAGCGCCUACUCUUGCGGUCGCACUAGUGUGGAAUUCUCGGGUGUCAAGG
B4: ENSMUSG00000028439.123|Fam219a|54:58 (ssRNA)
RNA: GGGAGUUCUACAGUCCGACGAUCGCUUCGAUAUCCGCAUGCUACUGAGGGUUGGGAAGGUAAGAUGGGCCUUAGAGAGAAGCCAGGUUUGGGGAUGCAUACACCUGUUCUCACCGGUCUCUAACCAGUGCAUCUGUCUCUCUGCCUCAUCCCCACACCGCCCUGCCACCCCCAGUCUUCUGUCUAUUGGUUCCAGGCUGGAAGCAAGAGAUAAGGCUGGCCUCCUGUGCCCCAUUGCCAUUUCACCCUAGCUCAAAGUCCAGGAGCCAGGCUUCCAGAAAGGCUCUUCAAGAGCAAGCUUAAGCUCUUGCGGUCGCACUAGUGUGGAAUUCUCGGGUGUCAAGG
B5: ENSMUSG00000042529.393|Kcnj12 (ssRNA)
RNA: GGGAGUUCUACAGUCCGACGAUCGCUUCGAUAUCCGCAUGCUAUCCGACUUGAGUCCCUGCCCUGCCCUGGUUAUGCAGGCUGUACGACGCAGUGUGCAUCAGUCUGAGGAGUCUGGUGGUAAGUAAGCCUCUGCAGCAGACCCUGUCGGAGGCCAUGGGGGCGUGUGUGUGUGUGUGUGUGUGUGUGUGUGUGUGUGUGUGUGUGUGUGUGUGUGAACAUGUGUGAGGGUGUGGAGGUCCCAGGGUGUGUGUAUGUGAAUGUCAGUGGCUUGGGUGCUGUGUGGAGAGAGAGAGAGAGAGAGCUCUUGCGGUCGCACUAGUGUGGAAUUCUCGGGUGUCAAGG
B6: ENSMUSG00000042529.392|Kcnj12 (ssRNA)
RNA: GGGAGUUCUACAGUCCGACGAUCGCUUCGAUAUCCGCAUGCUAGAUCAGUCCGACUUGAGUCCCUGCCCUGCCCUGGUUAUGCAGGCUGUACGACGCAGUGUGCAUCAGUCUGAGGAGUCUGGUGGUAAGUAAGCCUCUGCAGCAGACCCUGUCGGAGGCCAUGGGGGCGUGUGUGUGUGUGUGUGUGUGUGUGUGUGUGUGUGUGUGUGUGUGUGUGUGUGAACAUGUGUGAGGGUGUGGAGGUCCCAGGGUGUGUGUAUGUGAAUGUCAGUGGCUUGGGUGCUGUGUGGAGAGAGAGAGAGCUCUUGCGGUCGCACUAGUGUGGAAUUCUCGGGUGUCAAGG
B7: ENSMUSG00000042529.398|Kcnj12 (ssRNA)
RNA: GGGAGUUCUACAGUCCGACGAUCGCUUCGAUAUCCGCAUGCUAAUGCAGGCUGUACGACGCAGUGUGCAUCAGUCUGAGGAGUCUGGUGGUAAGUAAGCCUCUGCAGCAGACCCUGUCGGAGGCCAUGGGGGCGUGUGUGUGUGUGUGUGUGUGUGUGUGUGUGUGUGUGUGUGUGUGUGUGUGUGAACAUGUGUGAGGGUGUGGAGGUCCCAGGGUGUGUGUAUGUGAAUGUCAGUGGCUUGGGUGCUGUGUGGAGAGAGAGAGAGAGAGAGAGAGAGAGAGAGAGAGAGAGAGAGAGAGAGCUCUUGCGGUCGCACUAGUGUGGAAUUCUCGGGUGUCAAGG
B8: ENSMUSG00000058297.302|Spock2|29:34 (ssRNA)
RNA: GGGAGUUCUACAGUCCGACGAUCGCUUCGAUAUCCGCAUGCUAAUGCCCAGGAAGAGUGAGGGCAGCCCCCACACACGUGGAAGAGGCUGGGCAGCUAGCUACUGGGGACCUUGUGCUGAGGCUUCCAGGACAAAGCCCCAGUCUGGCUCUCCCCCAGCCUCUCAGGGGCACUGGCUGGUCACAUCCACUGAGUAUUGAUCGGUUGGACUUUAGGGAAGAGCCUCCUCCUUCCCAUUCCUUUCUGCCACCCUGGAAUGGCCACCUUAAUCGUCAUCUCCUCGGGGGGAAUACGGAAAUGUCACCUCUUGCGGUCGCACUAGUGUGGAAUUCUCGGGUGUCAAGG
B9: ENSMUSG00000042529.387|Kcnj12 (ssRNA)
RNA: GGGAGUUCUACAGUCCGACGAUCGCUUCGAUAUCCGCAUGCUACUGGUCAGGCUGGAUGCUGGCCACAGACAUGAUCAGUCCGACUUGAGUCCCUGCCCUGCCCUGGUUAUGCAGGCUGUACGACGCAGUGUGCAUCAGUCUGAGGAGUCUGGUGGUAAGUAAGCCUCUGCAGCAGACCCUGUCGGAGGCCAUGGGGGCGUGUGUGUGUGUGUGUGUGUGUGUGUGUGUGUGUGUGUGUGUGUGUGUGUGUGAACAUGUGUGAGGGUGUGGAGGUCCCAGGGUGUGUGUAUGUGAAUGUCAGUCUCUUGCGGUCGCACUAGUGUGGAAUUCUCGGGUGUCAAGG
B10: ENSMUSG00000042529.386|Kcnj12 (ssRNA)
RNA: GGGAGUUCUACAGUCCGACGAUCGCUUCGAUAUCCGCAUGCUACCUGAACUGGUCAGGCUGGAUGCUGGCCACAGACAUGAUCAGUCCGACUUGAGUCCCUGCCCUGCCCUGGUUAUGCAGGCUGUACGACGCAGUGUGCAUCAGUCUGAGGAGUCUGGUGGUAAGUAAGCCUCUGCAGCAGACCCUGUCGGAGGCCAUGGGGGCGUGUGUGUGUGUGUGUGUGUGUGUGUGUGUGUGUGUGUGUGUGUGUGUGUGUGAACAUGUGUGAGGGUGUGGAGGUCCCAGGGUGUGUGUAUGUGAAUCUCUUGCGGUCGCACUAGUGUGGAAUUCUCGGGUGUCAAGG
B11: ENSMUSG00000042529.388|Kcnj12 (ssRNA)
RNA: GGGAGUUCUACAGUCCGACGAUCGCUUCGAUAUCCGCAUGCUAAGGCUGGAUGCUGGCCACAGACAUGAUCAGUCCGACUUGAGUCCCUGCCCUGCCCUGGUUAUGCAGGCUGUACGACGCAGUGUGCAUCAGUCUGAGGAGUCUGGUGGUAAGUAAGCCUCUGCAGCAGACCCUGUCGGAGGCCAUGGGGGCGUGUGUGUGUGUGUGUGUGUGUGUGUGUGUGUGUGUGUGUGUGUGUGUGUGUGAACAUGUGUGAGGGUGUGGAGGUCCCAGGGUGUGUGUAUGUGAAUGUCAGUGGCUUGCUCUUGCGGUCGCACUAGUGUGGAAUUCUCGGGUGUCAAGG
B12: ENSMUSG00000042529.397|Kcnj12 (ssRNA)
RNA: GGGAGUUCUACAGUCCGACGAUCGCUUCGAUAUCCGCAUGCUACUGGUUAUGCAGGCUGUACGACGCAGUGUGCAUCAGUCUGAGGAGUCUGGUGGUAAGUAAGCCUCUGCAGCAGACCCUGUCGGAGGCCAUGGGGGCGUGUGUGUGUGUGUGUGUGUGUGUGUGUGUGUGUGUGUGUGUGUGUGUGUGUGAACAUGUGUGAGGGUGUGGAGGUCCCAGGGUGUGUGUAUGUGAAUGUCAGUGGCUUGGGUGCUGUGUGGAGAGAGAGAGAGAGAGAGAGAGAGAGAGAGAGAGAGAGAGAGCUCUUGCGGUCGCACUAGUGUGGAAUUCUCGGGUGUCAAGG
B13: ENSMUSG00000022095.3|Fam160b2|123:127 (ssRNA)
RNA: GGGAGUUCUACAGUCCGACGAUCGCUUCGAUAUCCGCAUGCUAAAGGAGCUGGCUGCCAUUGCGUUUGUCAAGUUUCCCCCACACGGUCCUUACCUGAACUUCUCUCCACCUCCAGAAGGGCAAGUCUGAGCCAGGAGCAUGACGGGUGGGGGAAGAUUCCUGCCACACAACUUCUGCCCACGGGCAGUCUCCUGCCUGGCCAUGCUGCCACUCUGUCCUCCAUGCCGGGGACUUCAGCUGCAGGACACCUCACCUGUUGACCCCACGAGCUGAGGUUUCAAGGAGGUGCUGGCUCCUAAGGCCUCUUGCGGUCGCACUAGUGUGGAAUUCUCGGGUGUCAAGG

These binders were tested against TDP-43 (Homo sapiens, UniProt Q13148 1-414) (assay: RNA Bind-n-Seq with designed 260-mer pool; 25 mM Tris-HCl, 150 mM KCl, 3 mM MgCl2, BSA (printed 500 mg/mL), 20 units/mL SUPERase IN; pH not stated; 500 nM RNA pool, 1 h, 4 C; TDP-43 5, 50, 500 nM; high values mean tight binding). Settings: protein: recombinant; tags: SBP (GST cleaved off with PreScission; pGEX-GST-SBP).
TDP-43, sequence (Q13148 whole entry): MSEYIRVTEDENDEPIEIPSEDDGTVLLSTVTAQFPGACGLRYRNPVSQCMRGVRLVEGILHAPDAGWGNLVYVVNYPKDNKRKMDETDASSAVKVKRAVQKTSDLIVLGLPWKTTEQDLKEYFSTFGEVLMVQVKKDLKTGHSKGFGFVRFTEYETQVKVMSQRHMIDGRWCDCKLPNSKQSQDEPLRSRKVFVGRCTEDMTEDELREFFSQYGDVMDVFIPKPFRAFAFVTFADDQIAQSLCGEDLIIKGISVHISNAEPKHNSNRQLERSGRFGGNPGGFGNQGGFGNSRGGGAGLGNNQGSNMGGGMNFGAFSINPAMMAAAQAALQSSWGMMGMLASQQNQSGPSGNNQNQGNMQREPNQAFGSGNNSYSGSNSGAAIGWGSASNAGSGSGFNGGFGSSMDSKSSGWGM
Method in brief: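 Streptavidin beads captured recombinant SBP-tagged TDP-43 at 5, 50 or 500 nM, and the beads were incubated for 1 h at 4 °C with 500 nM of an in vitro-transcribed pool of 260-nt 3′ UTR oligos in 25 mM Tris-HCl, 150 mM KCl, 3 mM MgCl2, BSA and SUPERase IN. After washing, bound RNA was eluted with biotin, reverse transcribed, PCR-amplified and sequenced. Binding is reported as R, the mapped-read-normalized abundance of each oligo in the bound sample divided by its abundance in the input. Two independent protein batches served as duplicates.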
In the case of B1, the binding signal is reported as 0.086 R (bound/input frequency ratio). In the case of B2, the binding signal is reported as 1.33 R (bound/input frequency ratio). In the case of B3, the binding signal is reported as 0.253 R (bound/input frequency ratio). In the case of B4, the binding signal is reported as 0.5 R (bound/input frequency ratio). With B5 the binding signal was 5.42 R (bound/input frequency ratio). With B6 the binding signal was 7.12 R (bound/input frequency ratio). With B7 the binding signal was 5.26 R (bound/input frequency ratio). B8 was tested, and the binding signal was 0.746 R (bound/input frequency ratio). B9 was tested, and the binding signal was 12.1 R (bound/input frequency ratio). With B10 the binding signal was 6.36 R (bound/input frequency ratio). With B11 the binding signal was 9.68 R (bound/input frequency ratio). With B12 the binding signal was 5.15 R (bound/input frequency ratio). B13 was tested, and the binding signal was 0.205 R (bound/input frequency ratio).
